Results taken from PubChem BioAssay (NCI).
Compounds without any hit were thinned out: in the full panel of roughly 79,000, 15% have a hit. Activity calls are given as the source filed them. Cut-off read from the data, not from the text of the source: active = growth inhibition above about 70%; inactive = the rest.

How the values were obtained:
[1] = NCI Yeast Anticancer Drug Screen. Data for the rad50 strain (AID 155);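 note: 0% = growth of vehicle-only cultures of the same strain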; details: S. cerevisiae rad50 strain growth inhibition; at 50.0 µM; hits give high values
Summary of the method: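 Readout: growth inhibition relative to vehicle-treated cultures. Compound exposure was carried out in a genetically defined yeast strain deficient in DNA damage repair.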

[2] = NCI Yeast Anticancer Drug Screen. Data for the sgs1 mgt1 strain (AID 161);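 note: 0% = growth of cultures given vehicle only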; details: S. cerevisiae sgs1 mgt1 strain, at 50.0 µM, hits give high values
Summary of the method: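 Read-out: growth inhibition vs vehicle controls. Cells: mutant yeast strain deficient in DNA damage repair.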

[3] = NCI Yeast Anticancer Drug Screen. Data for the cln2 rad14 strain (AID 165);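 note: 0% = growth equal to vehicle treated cultures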; details: S. cerevisiae cln2 rad14 strain, at 50.0 µM, hits give high values
Summary of the method: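 Growth of compound-exposed yeast (cln2 rad14 genotype) measured and expressed as inhibition relative to vehicle.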

[4] = NCI Yeast Anticancer Drug Screen. Data for the bub3 strain (AID 167); details: S. cerevisiae bub3 mutant strain, at 50.0 µM, hits give high values
Summary of the method: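 Readout: yeast growth inhibition, expressed relative to vehicle-only wells. The test organism is a mutant strain from a panel with lesions in DNA repair or checkpoint genes.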

[5] = NCI Yeast Anticancer Drug Screen. Data for the mlh1 rad18 strain (AID 175); details: S. cerevisiae mlh1 rad18 strain growth inhibition; at 50.0 µM; hits give high values
Summary of the method: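 In this whole-cell yeast screen, a strain with altered DNA damage repair is challenged with compound, and its growth is measured against matched vehicle-treated controls.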

[6] = NCI Yeast Anticancer Drug Screen. Data for the mec2-1 strain (AID 157); details: S. cerevisiae mec2-1 strain, at 50.0 µM, hits give high values
Summary of the method: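 Test agents were screened against the mec2-1 yeast strain, with defined DNA repair or cell cycle alteration. Growth was scored as inhibition against vehicle-only controls.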

Measured: growth inhibition

[CH3][Sn]([CH3])([n]1cnc(N)nc1=O)[n]1cnc(N)nc1=O
inactive: [1] 4.75% | [2] -10.3% | [3] -1.45% | [4] -2.55% | [5] -60.4%

COc1cc2c(cc1O)CC1c3c(cc(O)c(OC)c3-2)CCN1C (stereo not drawn)
inactive: [1] 1.55% | [2] -10.8% | [3] -15.8% | [4] -26.1% | [5] 2.85%

COc1ccc(CCN)c(OC)c1
inactive: [1] -11.2% | [2] -3.5% | [3] -13.1% | [4] -8.25% | [5] -35.1%

[Cl][Hg][c]1ccccc1N=Nc1ccccc1
active: [1] 91.7% | [2] 94.4% | [3] 97% | [4] 98% | [5] 94.5%

O=C(O)C(=O)O.[Co].[NH-]CC[NH-].[NH-]CC[NH-]
inactive: [1] 4.9% | [2] 6.65% | [3] -12.8% | [4] 22.4% | [5] 12.8%

C[N+](C)(C)CC1CCC/C1=N/O (stereo not drawn)
inactive: [1] 44.8% | [2] -0.5% | [3] 9.95% | [4] 26.8% | [5] 34.9%

O=C(NCC(O)CO)c1c([N+](=O)[O-])ccc(N(CCCl)CCCl)c1[N+](=O)[O-] (stereo not drawn)
inactive: [1] -11.2% | [2] -0.45% | [3] 1.45% | [4] -19.1% | [5] 21%

c1ccc(P2c3ccccc3Oc3ccccc32)cc1
inactive: [1] 36.9% | [2] 42.2% | [3] 42.6% | [4] 32.6% | [5] 37%

CCC(N)CBr (stereo not drawn)
inactive: [1] -9.65% | [2] -9.5% | [3] -16.9% | [4] 5.3% | [5] 8.9%

CCCc1ccc(CCN)cc1
inactive: [1] -8.55% | [2] -15.1% | [3] -9.45% | [4] -2.3% | [5] -23.2%

[Cl][Co][Br].[NH-]CC[NH-].[NH-]CC[NH-]
inactive: [1] -12.7% | [2] 13.9% | [3] -42.1% | [4] 36.4% | [5] 21.2%

CNC(Cc1ccccc1)c1cccc(OC)c1O (stereo not drawn)
inactive: [1] -7.55% | [2] -53.6% | [3] -28.4% | [4] -14.2% | [5] -10.8%

C1CN2CCOC2O1
inactive: [1] -12.4% | [2] -9.1% | [3] 4.65% | [4] 7.45% | [5] -7.1%

O=C(Cl)c1ccc[nH]1
inactive: [1] -0.95% | [2] -13.7% | [3] 21.1% | [4] -25.6% | [5] -0.15%

O=C(O)C(F)F
inactive: [1] -16.9% | [2] -18.2% | [3] -31% | [4] -15.3% | [5] -3.15%

CC(=O)Nc1nc2c(ncn2C2OCC(OC(C)=O)C(OC(C)=O)C2OC(C)=O)c(=O)[nH]1 (stereo not drawn) (tested in a mixture with another compound)
inactive: [1] 4.1% | [2] 2.65% | [3] -6.9% | [4] 6.1% | [5] 6.95%

O=C(CC(=O)C(F)(F)F)c1ccco1.[Co]
inactive: [1] -16.5% | [2] -16.5% | [3] -10.5% | [4] -7.8% | [5] 3.55%

Nc1cc(S(=O)(=O)O)cc2cc(S(=O)(=O)O)c(N=Nc3ccc([As]=O)cc3)c(O)c12 (stereo not drawn)
inactive: [1] -11.1% | [2] -9.3% | [3] -4.55% | [4] 6.05% | [5] -5.3%

C=C1C(=O)OC2CCN3CC=C(COC(=O)C(C)(O)C4(CO4)C1C)C23 (stereo not drawn)
inactive: [6] 0.95% | [2] -20.9% | [3] -12.8% | [4] -35.5% | [5] -59.5%

CC1=CC2=C(C)C3(CC3)[C@@](C)(O)C(=O)C2=C1
inactive: [1] 45.5% | [2] 55.8% | [3] 23.9% | [4] 26.9% | [5] -15.2%

COc1ccccc1-n1c(C)nc2ccccc2c1=O
inactive: [1] -5% | [3] 2.8% | [5] 4.8%
